# Assay outcomes: PubChem BioAssay, National Center for Advancing Translational Sciences (NCATS)
# Only some compounds are listed: those with a hit (about 11% of all), similar ones and a draw of the others.
# ERK AVP inh: qHTS Assay for Inhibitors of the ERK Signaling Pathway using a Homogeneous Screening Assay | 72,000 tested, 0.99% active | Potency, µM (series often up to 57.5 µM), most hits filed as inhibitors | HEK293-V1b, vasopressin-stimulated pERK AlphaScreen | AID 995, 2007; also: nearly all actives have a fitted effect of over 55% in size
#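 Overnight-seeded V1b-HEK293 cells in 1% FBS got compound, then vasopressin (25 nM final, 5 min, 37C), then lysis buffer. AlphaScreen detection of phospho-ERK; activity normalized to basal and full-stimulation controls.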
# HSD17B inh: qHTS Assay for Inhibitors of HSD17B4, hydroxysteroid (17-beta) dehydrogenase 4. 75,000 tested, 7.6% active. AID 893, 2007. recombinant HSD17B10, NADH fluorescence kinetic. Potency, µM (titrated, usually from 57.1 µM), actives largely listed as inhibitors. 3-hydroxyacyl-CoA dehydrogenase type-2 (Homo sapiens), Q99714;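 also: the protocol describes HADH2 (HSD17B10) and not the HSD17B4 of the title; nearly all actives have a fitted effect of over 70% in size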
#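 His-tagged E. coli-expressed HADH2 at 20 nM in 100 mM Tris-HCl pH 9.0 with 0.01 % Tween-20, preincubated 15 min with compound at room temperature. Reaction with 1 mM NAD+ and 90 uM beta-hydroxybutyryl coenzyme A; NADH fluorescence (360/450 nm) read kinetically over 4 min, last minus first point.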
# ALOX15 inhib: qHTS Assay for Inhibitors of 15-hLO (15-human lipoxygenase); Potency, µM (highest dose often 57.1 µM), usual class: inhibitors; Polyunsaturated fatty acid lipoxygenase ALOX15 (Homo sapiens), P16050; AID 887, 2007; 74,000 tested, 1.4% active; purified 15hLO-1, xylenol orange hydroperoxide absorbance; also: nearly all actives have a fitted effect of over 55% in size
#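 Purified human 15hLO-1 (40 nM) in 25 mM Hepes pH 7.5, 0.01% Triton X-100, preincubated 15 min RT with compound, then 50 uM arachidonic acid for 6 min. Hydroperoxide read by ferrous/xylenol orange, 30 min; 573/405 nm absorbance ratio gave progress.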
# Luciferase inh: qHTS Assay for Inhibitors of Firefly Luciferase; 72,000 tested, 2.2% active; Luciferin 4-monooxygenase (Photinus pyralis), P08659; purified firefly luciferase, luminescence, 8 min; Potency, µM (highest dose often 57.1 µM), actives largely listed as inhibitors; AID 411, 2009; also: nearly all actives have a fitted effect of over 40% in size
#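 qHTS concentration-response profiling: light output of P. pyralis luciferase with luciferin and 10 uM ATP, imidazole buffer pH 7.2. Read by luminescence after 8-min room-temperature incubation.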
# PK Bst: Pyruvate Kinase | Potency, µM | 51,000 tested, 1.2% active | purified pyruvate kinase, luminescence ATP production; ribose 5-phosphate activator present at AC10 | AID 361, 2006; in the data active = potency below about 11 µM; inconclusive = mostly about 12 µM to 25 µM;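 the screen sought inhibitors and activators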
# HADH2 inhib: qHTS Assay for Inhibitors of HADH2 (Hydroxyacyl-Coenzyme A Dehydrogenase, Type II) | 73,000 tested, 3.4% active | Potency, µM (series often up to 57.1 µM), usual class: inhibitors | recombinant HADH2, NADH fluorescence, beta-hydroxybutyryl-CoA | AID 886, 2007; also: nearly all actives have a fitted effect of over 60% in size
# Target sequence (Q99714 whole entry, looked up, one chain of several): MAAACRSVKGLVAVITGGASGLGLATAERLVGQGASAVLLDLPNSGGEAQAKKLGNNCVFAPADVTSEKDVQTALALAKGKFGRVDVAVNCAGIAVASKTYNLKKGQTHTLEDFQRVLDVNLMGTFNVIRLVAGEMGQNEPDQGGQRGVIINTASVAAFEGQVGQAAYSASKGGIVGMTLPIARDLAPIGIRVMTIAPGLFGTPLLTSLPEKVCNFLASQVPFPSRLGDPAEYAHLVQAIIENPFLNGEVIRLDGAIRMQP
#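 Read-out: 360 nm excitation, 450 nm emission, kinetic over 4 min. Conditions: His-tagged human HADH2 20 nM, pH 9.0 Tris with Tween-20, 1 mM NAD+, 90 uM beta-hydroxybutyryl-CoA.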
# A number is an active result; 0 = inactive; ? = inconclusive; - = not tested or not shown; [ ] = dose if it differs, or a comment. Unless noted, calls follow the shape of the dose curve; as a rule, active = well fitted curve in the direction sought with a large enough effect; inconclusive = small, poorly fitted or top-dose-only effect, or another doubt; inactive = no such curve, though single readings can be large; an effect the other way counts as inactive or inconclusive.
SMILES,ERK AVP inh,HSD17B inh,ALOX15 inhib,Luciferase inh,PK Bst,HADH2 inhib
O=C(c1cc2c(s1)CCCC2)n1cccn1,0,32µM,0,0,0,0
O=C(/C=C/c1ccc(O)cc1)c1c(O)cc(O)cc1O,0,0,0,-,-,-
CN1CCN(c2c(F)cc3c(=O)c(C(=O)O)cn4c3c2SCC4)CC1,0,25µM,0,0,0,?
c1ccc2c(c1)[nH]c1c(NCC3CCCO3)ncnc12 (configuration not stated),?,32µM,0,0,-,0
Cc1ccccc1-c1cc(NCc2ccccc2)ncn1,?,0,0,0[2.29 µM],-,0
c1ccc(-c2ccc(OCCOCCn3cncn3)cc2)cc1,0,0,0,13µM,-,0
CC1(C)CC(=O)C2=C(C1)Nc1ccccc1NC2c1cccnc1 (configuration not stated),0,0,0,0,-,0
O=C(/C=C/c1ccc(O)cc1)c1cccs1,15.8µM,?,?,-,-,-
Cc1ccc(-c2nnc3sc(-c4ccc5c(c4)OCCO5)nn23)cc1,0,0,0,0,0,0
Cc1cc(N2CCN(c3ccccc3F)CC2)nc2cc(O)ccc12,0,0,0,0,0,0
c1cc(-c2nnc(-c3ccncc3)o2)ccn1,0,0,0,0,-,0
COc1ccc(C2Oc3cc(OC)cc(OC)c3CC2O)cc1 (configuration not stated),?,0,0,-,-,-
COC(=O)[C@@H]1O[C@@H](SCCN)[C@@H](O)[C@H](O)[C@H]1O,0[11.5 µM],0[11.4 µM],0[11.4 µM],0[11.4 µM],-,0[11.4 µM]
Cc1ccccc1-c1coc2cc(O)ccc2c1=O,0,20µM,0,0,0,20µM
Cc1c(C)c2cc(Cl)c(O)c(CN(C)C)c2oc1=O,0,3.2µM,0,0,0,3.2µM
Cc1ccc2c(c1)c(C)c(C)n2CC(O)Cn1nc(C)cc1C (configuration not stated),0,32µM,?,0,0,0
NCCOc1ccccn1,0[11.5 µM],0[11.4 µM],0[11.4 µM],0[11.4 µM],-,0[11.4 µM]
COc1cc2c(Cc3c4c5c(cc(OC)c(OC)c5c5c(OC)c(OC)ccc35)CCN4C)c3c4c(cc(OC)c(OC)c4c2cc1OC)CCN3C,0,16µM,?,-,-,-
COc1cccc(Nc2ncc3ncc(=O)n(Cc4cccs4)c3n2)c1,0,0,0,0[11.4 µM],-,0
O=C(/C=C/c1ccccc1)c1ccccc1,-,-,-,10µM,0,-
Nc1n[nH]c(-c2ccc(F)cc2)n1,0,0,0,0,-,0
CC(C)CO/N=C1/C[C@@H](O)[C@@H](O)[C@@H]2[C@@H]3C(=O)N([C@@H](C)c4ccccc4)C(=O)[C@H]3CC[C@H]12,0[11.5 µM],0[11.4 µM],0[11.4 µM],0[11.4 µM],-,0[11.4 µM]
COc1ccc(-n2c(Cc3cccn3C)nnc2SCC(=O)N2CCCC2)cc1,0,0,0,0,-,0
Cc1nc2cnc(Oc3ccccc3)nc2n(C)c1=O,?,0,0,0[11.4 µM],-,0
COc1ccccc1-c1nnc(NC(=O)OCC(C)C)s1,0,10µM,0,0,0,0
SMILES,ERK AVP inh,HSD17B inh,ALOX15 inhib,Luciferase inh,PK Bst,HADH2 inhib
COc1ccc(CNc2ccnc(-c3cccc(C#N)c3)n2)c(OC)c1,0,0,0,0[2.29 µM],-,0
Cc1cccc(NC(=O)c2cc(-c3ccco3)nc3ccccc23)n1,0,25µM,?,0,0,?
NC(Cc1c[nH]c2ccccc12)C(=O)NCC(=O)O (configuration not stated),0,0,0,-,-,-
O=C(c1cn(-c2ccccc2)nc1-c1cccs1)N1CCN(c2ccccn2)CC1,?,0,0,25µM,0,0
COC(=O)c1ccc2[nH]c(C)c(CN3CCCC3)c(=O)c2c1,0,25.1µM,?,0,0,?
Cc1c(CCC(=O)O)c(=O)oc2cc(O)ccc12,0,16µM,0,0,-,2.5µM
O=S(=O)(c1ccccc1)N1CCC[C@@]2(CCN(c3ncccn3)C2)C1,0,?,0,0[11.4 µM],-,0
